These results are taken from PubChem BioAssay (Tox21).

Where “and” joins values, the source holds several entries; their conditions need not be identical. Identical values can stand only once. Results filed as inconclusive are left out. Where a call stands in place of a potency, no number is given. A structure can be active in one record and inactive in another. Calls of active or inactive are those of the source. The call rests on the fitted dose curve.
Potency means the concentration at half of the fitted maximal effect.

The nature of this test: qHTS assay to identify small molecule agonists of the progesterone receptor (PR) signaling pathway - cell viability counter screen (AID 1346799). Further: nearly all actives have a fitted effect of over 45% in size. To be noted: PR-UAS-bla HEK293T viability, CellTiter-Glo luminescence, 16 h; series mostly up to 92.4 µM; activity change, negative = cytotoxicity: at the top concentration. The text has this: National Center for Advancing Translational Sciences [NCATS]
NIH Chemical Genomics Center [NCGC]
U.S. Environmental Protection Agency [EPA]
National Institutes of Environmental Health Sciences [NIEHS]
National Toxicology Program [NTP]
U.S. Food and Drug Administration [FDA]
Progesterone receptor (PR), a nuclear hormone receptor, plays an important role in development, metabolic homeostasis and reproduction. It is activated by the steroid hormone progesterone. Endocrine disrupting chemicals (EDCs) and their interactions with steroid hormone receptors like PR causes disruption of normal endocrine function. To identify the compounds that stimulate PR signaling, a PR-UAS-bla GripTite cell line i.e. PR-UAS-bla HEK293T (Invitrogen, Carlsbad, CA, USA) containing a beta-lactamase reporter gene under the control of an UAS response element was used to screen Tox21 10K compound library. The cytotoxicity of the Tox21 compound library against the PR-bla cell line was tested in parallel by measuring the cell viability using CellTiter-Glo assay in the same wells.
Tox21 Assay Protocol Summary:
PR-UAS-bla HEK293T cells were dispensed at 3,000 cells/5 uL of assay medium containing 2% charcoal stripped FBS per well into black wall/clear-bottom 1536-well plates using a Multidrop Combi (ThermoFisher Scientific, Waltham, MA) dispenser. After the assay plates were incubated at a 37C and 5% CO2 for 6 hr, 23 nL of compounds dissolved in DMSO, positive controls or DMSO only was transferred to the assay plate by a Pintool station (Kalypsys, San Diego, CA). The plates were incubated at 37C and 5% CO2 for 16 hr. Then 1 uL of LiveBLAzer B/G FRET substrate was added using a Flying Reagent Dispenser (FRD, Aurora Discovery, San Diego, CA), the plates were incubated at room temperature for 2 hours, and fluorescence intensity was measured by an Envision plate reader (PerkinElmer, Shelton, CT). For cell viability readout that measures cytotoxicity, 4 uL/well of CellTiter-Glo reagent was added into the assay plates using a FRD. After 30 min incubation at room temperature, the luminescence intensity in the plates was measured using a ViewLux (PerkinElmer) plate reader.
On the technique in general: Quantitative high-throughput screening tests each substance at several concentrations.
For the compound `O=[N+]([O-])C(CO)(CO)CO`, the Potency result was “inactive”.
Same read-out and setting: with `CCCCOCCOCCOC(=O)CCCCC(=O)OCCOCCOCCCC` the entry was “inactive”.
In the case of `CC#C[C@]1(O)CC[C@H]2[C@@H]3CCC4=CC(=O)CCC4=C3[C@@H](c3ccc(N(C)C)cc3)C[C@@]21C`, the “activity change, negative = cytotoxicity” value was 9.86% [at 42.5 µM] (inactive).
In the case of `C[C@@H](O)[C@H]1C(=O)N2C(C(=O)O)=C(S[C@@H]3CN[C@H](C(=O)N(C)C)C3)[C@H](C)[C@H]12`, the Potency entry is “inactive”.
Still for that read-out and setting: next, `O=[N+]([O-])c1cc(N(CCO)CCO)ccc1NCCO`: “inactive”.
Regarding `CCCCCCCCCCCCN`, the “activity change, negative = cytotoxicity” value is -17.8% (inactive).
Turning to `CCCCCCOC(C)=O`, the Potency entry was “inactive and 8.63 µM (active)”.
Take `C=C(C)C(=O)OCCC[Si](OC)(OC)OC`: the Potency result was “inactive”.
Take `CCCCNC(N)=O`: the Potency result was “inactive”.
On the same count and under the same terms, with `CC1=CC[C@H]2C[C@@H]1C2(C)C` the entry was “inactive”.
As for `CCc1ccc(O)cc1`, the “activity change, negative = cytotoxicity” value was 6.23% (inactive).
As to `OCC#CCO`, the “activity change, negative = cytotoxicity” value was 0.946% (inactive).
Consider `O=S(=O)(O)c1cc(S(=O)(=O)O)c2c(N=Nc3ccccc3)c(O)ccc2c1`, for which the Potency entry was “inactive”.
In the case of `CN(CCOc1ccc(CC2SC(=O)NC2=O)cc1)c1ccccn1` (stereo not given), the “activity change, negative = cytotoxicity” value was 6.78% [at 42.5 µM] (inactive).
As for `CC1Cc2ccccc2N1NC(=O)c1ccc(Cl)c(S(N)(=O)=O)c1` (stereo not given), the Potency entry was “inactive”.
The same measure, in the same setting: next, `S=c1nc[nH]c2nc[nH]c12`: 4.74 µM (active) and 11.9 µM (active); `CCCCC(CC)COC(=O)/C=C\C(=O)OCC(CC)CCCC` (stereo not given): “inactive”.
Still for that read-out and setting: next, `OC[C@@H](O)[C@@H](O)[C@H](O)[C@@H](O)CO`: “inactive”.
For the compound `Cc1cc(Cc2ccc(N)c(C)c2)ccc1N`, the “activity change, negative = cytotoxicity” value is -15.8% (inactive).
Turning to `NC(=O)NNc1ccccc1`, the Potency entry is “inactive”.
Still for that read-out and setting: with `O=C(Cl)c1c(Cl)c(Cl)c(C(=O)Cl)c(Cl)c1Cl` the entry was “inactive”; with `CC(C)(N=C=O)c1cccc(C(C)(C)N=C=O)c1`, “inactive”; with `C=C(C)C(=O)OCCCCCCCCCCCC`, “inactive”.
On the same count and under the same terms, with `C/C=C(C)/C=C/C=C(C)C` the entry was “inactive”; with `O=C(Oc1ccccc1)c1ccc(O)cc1`, “inactive”.
For the compound `CCOC(=O)C1OC1c1ccccc1` (stereo not given), the “activity change, negative = cytotoxicity” value is -24.3% (inactive).
`COC(=O)c1ccccc1O`: the Potency result was “inactive”.
Consider `ClC1=C(Cl)C(Cl)(Cl)C(Cl)=C1Cl`, for which the Potency entry is “inactive”.
As to `O=C1N=C(O)CN1/N=C/c1ccc(-c2ccc([N+](=O)[O-])cc2)o1`, the “activity change, negative = cytotoxicity” value was 0.5% [at 42.5 µM] (inactive).
On to `O=S(=O)(Oc1ccc(Cl)cc1Cl)c1ccccc1`, for which the Potency result was “inactive”.
The same measure, in the same setting: next, `CCCCCCCCCC(=O)O`: “inactive”.
For `CCOC(=O)/C=C\C(=O)OCC`, the Potency entry is “inactive”.
Turning to `C=C1CC[C@H](O)CC1=C/C=C1\CCC[C@]2(C)[C@@H]([C@H](C)/C=C/[C@H](C)C(C)C)CC[C@@H]12`, the Potency result is “inactive”.
As to `Cc1cc(O)c2c(c1)C(=O)c1cc(O)cc(O)c1C2=O`, the “activity change, negative = cytotoxicity” value was 23.2% [at 42.5 µM] (inactive).
For `O=C(O)c1cc(-c2ccccc2)nc2ccccc12`, the Potency entry is “inactive”.
With `CNC[C@H](O)[C@@H](O)[C@H](O)[C@H](O)CO`, the Potency entry was “inactive”.
On the same count and under the same terms, next, `CCCCC(CC)COC(=O)CCCCCCCC(=O)OCC(CC)CCCC` (stereo not given): 54.5 µM (active) and inactive.
Turning to `CC(C)(C)C(=O)C1C(=O)c2ccccc2C1=O`, the “activity change, negative = cytotoxicity” value was -3.86% (inactive).
`Cc1ccc(C(=O)O)o1`: the Potency entry is “inactive”.
Consider `CC1(C)O[C@@H]2C[C@H]3[C@@H]4C[C@H](F)C5=CC(=O)CC[C@]5(C)[C@H]4[C@@H](O)C[C@]3(C)[C@]2(C(=O)CO)O1`, for which the “activity change, negative = cytotoxicity” value was 14.1% (inactive).
